# Measurements published in PubChem BioAssay (Tox21).
# Unmarked numbers belong to inactive results. Results filed as inconclusive are left out. Entries that show only a call come without a potency. Calls of active or inactive are those of the source. Unless noted, the call rests on the fitted dose curve; in most records, active means well fitted curve in the direction sought with a large enough effect in the repeat runs; inconclusive means weak or mixed curves; inactive means no such curve, though single readings can be large; an effect the other way counts as inactive or inconclusive.
# Assays:
# [1] = qHTS assay to test for compound auto fluorescence at 535 nm (green) in HEK293 cells (AID 720680)
# [2] = qHTS assay to test for compound auto fluorescence at 460 nm (blue) in HEK293 cell free culture (AID 720681)
# Summary of the method: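 Compounds were added to cell-free DMEM with 10% FBS and fluorescence read directly. The blue channel used 405 nm excitation and 460 nm emission, with triamterene as the reference fluorophore.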
# [3] = qHTS assay to test for compound auto fluorescence at 535 nm (green) in HEK293 cell free culture (AID 720682)
# Summary of the method: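 Measurement is a direct plate read of green fluorescence (485 nm in, 535 nm out) after compound addition to serum-supplemented DMEM lacking cells, with fluorescein used to express intensities.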
# [4] = qHTS assay to test for compound auto fluorescence at 590 nm (red) in HEK293 cell free culture (AID 720683)
# Summary of the method: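 Cell-free wells of DMEM with 10% FBS received compound, and intrinsic fluorescence was read at excitation/emission 540/590 nm. Values expressed as equivalence to Rose Bengal sodium.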
# [5] = qHTS assay to test for compound auto fluorescence at 590 nm (red) in HepG2 cell free culture (AID 720684)
# Summary of the method: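 Auto fluorescence equivalency versus Rose Bengal sodium, red channel Ex/Em 540/590 nm; compounds in cell-free MEM/10% FBS; DMSO vehicle control.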
# [6] = qHTS assay to test for compound auto fluorescence at 460 nm (blue) in HepG2 cell free culture (AID 720685)
# Summary of the method: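 Cell-free plates of MEM plus 10% FBS received 23 nL compound or DMSO vehicle; blue-channel (405/460 nm) intensity scored against triamterene as reference fluorophore.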
# [7] = qHTS assay to test for compound auto fluorescence at 535 nm (green) in HepG2 cell free culture (AID 720686)
# [8] = qHTS assay to test for compound auto fluorescence at 460 nm (blue) in HepG2 cells (AID 720687)
# Summary of the method: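 HepG2 cells in MEM with 10% FBS, attached overnight at 37 C, were exposed to compound or DMSO for 1 hr at 37 C, 5% CO2. Blue fluorescence was read at 405/460 nm, with triamterene as reference fluorophore.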
# [9] = target: Glucocorticoid receptor (Homo sapiens) (UniProt P04150); test: qHTS assay to identify small molecule agonists of the glucocorticoid receptor (GR) signaling pathway (AID 720691; active means well fitted activation curve with a large enough effect in the signal ratio in the repeat runs, not every such curve was filed as active; the % refers to the signal ratio; further: potency means the concentration at half of the fitted maximal effect)
# Sequence of Glucocorticoid receptor (Homo sapiens) (P04150 whole entry, looked up): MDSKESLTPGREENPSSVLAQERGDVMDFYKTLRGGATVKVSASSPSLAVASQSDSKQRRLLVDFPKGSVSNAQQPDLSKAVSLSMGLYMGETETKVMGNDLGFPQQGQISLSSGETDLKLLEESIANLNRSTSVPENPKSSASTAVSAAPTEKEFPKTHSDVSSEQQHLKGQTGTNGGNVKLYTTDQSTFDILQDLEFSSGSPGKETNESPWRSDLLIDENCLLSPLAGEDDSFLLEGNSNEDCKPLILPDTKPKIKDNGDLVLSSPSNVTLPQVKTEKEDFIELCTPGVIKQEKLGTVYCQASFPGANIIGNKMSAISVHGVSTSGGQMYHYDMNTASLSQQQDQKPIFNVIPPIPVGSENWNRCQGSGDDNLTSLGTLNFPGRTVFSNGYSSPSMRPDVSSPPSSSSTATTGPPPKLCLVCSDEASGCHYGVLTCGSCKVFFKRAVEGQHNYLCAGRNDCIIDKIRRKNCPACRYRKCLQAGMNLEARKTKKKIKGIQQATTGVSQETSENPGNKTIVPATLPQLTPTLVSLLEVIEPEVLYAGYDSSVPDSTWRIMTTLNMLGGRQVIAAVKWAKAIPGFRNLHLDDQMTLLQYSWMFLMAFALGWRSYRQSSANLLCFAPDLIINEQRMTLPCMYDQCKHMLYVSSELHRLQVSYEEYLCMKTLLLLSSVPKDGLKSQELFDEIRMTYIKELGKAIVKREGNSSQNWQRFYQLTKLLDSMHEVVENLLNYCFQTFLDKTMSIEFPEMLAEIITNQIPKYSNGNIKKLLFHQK
# Summary of the method: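 Cells: GR-bla HeLa, endogenous GR with stably integrated GRE-beta-lactamase reporter. Treatment 18 h, 37 C, compounds delivered in DMSO. Detection via LiveBLAzer B/G FRET substrate, 2 h RT, fluorescence intensity.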
# [10] = target: Glucocorticoid receptor (Homo sapiens) (UniProt P04150); test: qHTS assay to identify small molecule antagonists of the glucocorticoid receptor (GR) signaling pathway (AID 720692; active means well fitted inhibition curve with a large enough effect in the signal ratio in the repeat runs, not every such curve was filed as active; the % refers to the signal ratio)
# Summary of the method: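 Quantitative HTS in antagonist format: HeLa cells expressing endogenous GR and a stably integrated GRE-bla reporter, stimulated with 5 nM dexamethasone (final) alongside test compounds for 18 h.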
# [11] = qHTS assay to identify small molecule antagonists of the glucocorticoid receptor (GR) signaling pathway - cell viability counter screen (AID 720693); further: nearly all actives have a fitted effect of over 55% in size
# [12] = qHTS assay for identifying genotoxic compounds that show differential cytotoxicity against isogenic chicken DT40 cell lines with known DNA damage response pathways - wild type cell line (AID 743012); further: nearly all actives have a fitted effect of over 60% in size
# Summary of the method: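 Luminescent ATP viability signal (CellTiter-Glo, 30 min RT) recorded after wild type DT40 cells were incubated with compounds for 40 h at 37 C/5% CO2.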
# [13] = qHTS assay for identifying genotoxic compounds that show differential cytotoxicity against isogenic chicken DT40 cell lines with known DNA damage response pathways - Rev3 mutant cell line (AID 743014); further: nearly all actives have a fitted effect of over 55% in size
# [14] = qHTS assay for identifying genotoxic compounds that show differential cytotoxicity against isogenic chicken DT40 cell lines with known DNA damage response pathways - Rad54/Ku70 mutant cell line (AID 743015); further: nearly all actives have a fitted effect of over 60% in size
# [15] = qHTS assay to identify small molecule antagonists of the androgen receptor (AR) signaling pathway - cell viability counter screen (AID 743033; further: nearly all actives have a fitted effect of over 45% in size)
# [16] = qHTS assay to identify small molecule antagonists of the androgen receptor (AR) signaling pathway using the MDA cell line - cell viability counter screen (AID 743041; further: nearly all actives have a fitted effect of over 45% in size)
# Summary of the method: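 Compound exposure lasted 16 h at 37C in MDA-kb2 AR-luc cells stimulated with R1881. Protease-based CellTiter-Fluor reagent was applied for the final 30 min and fluorescence measured.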
# [17] = target: Androgen receptor (Homo sapiens) (UniProt P10275); test: qHTS assay to identify small molecule agonists of the androgen receptor (AR) signaling pathway (AID 743036; active means well fitted activation curve with a large enough effect in the signal ratio in the repeat runs, with a control signal flat, not every such curve was filed as active; the % refers to the signal ratio)
# Sequence of Androgen receptor (Homo sapiens) (P10275 whole entry, looked up): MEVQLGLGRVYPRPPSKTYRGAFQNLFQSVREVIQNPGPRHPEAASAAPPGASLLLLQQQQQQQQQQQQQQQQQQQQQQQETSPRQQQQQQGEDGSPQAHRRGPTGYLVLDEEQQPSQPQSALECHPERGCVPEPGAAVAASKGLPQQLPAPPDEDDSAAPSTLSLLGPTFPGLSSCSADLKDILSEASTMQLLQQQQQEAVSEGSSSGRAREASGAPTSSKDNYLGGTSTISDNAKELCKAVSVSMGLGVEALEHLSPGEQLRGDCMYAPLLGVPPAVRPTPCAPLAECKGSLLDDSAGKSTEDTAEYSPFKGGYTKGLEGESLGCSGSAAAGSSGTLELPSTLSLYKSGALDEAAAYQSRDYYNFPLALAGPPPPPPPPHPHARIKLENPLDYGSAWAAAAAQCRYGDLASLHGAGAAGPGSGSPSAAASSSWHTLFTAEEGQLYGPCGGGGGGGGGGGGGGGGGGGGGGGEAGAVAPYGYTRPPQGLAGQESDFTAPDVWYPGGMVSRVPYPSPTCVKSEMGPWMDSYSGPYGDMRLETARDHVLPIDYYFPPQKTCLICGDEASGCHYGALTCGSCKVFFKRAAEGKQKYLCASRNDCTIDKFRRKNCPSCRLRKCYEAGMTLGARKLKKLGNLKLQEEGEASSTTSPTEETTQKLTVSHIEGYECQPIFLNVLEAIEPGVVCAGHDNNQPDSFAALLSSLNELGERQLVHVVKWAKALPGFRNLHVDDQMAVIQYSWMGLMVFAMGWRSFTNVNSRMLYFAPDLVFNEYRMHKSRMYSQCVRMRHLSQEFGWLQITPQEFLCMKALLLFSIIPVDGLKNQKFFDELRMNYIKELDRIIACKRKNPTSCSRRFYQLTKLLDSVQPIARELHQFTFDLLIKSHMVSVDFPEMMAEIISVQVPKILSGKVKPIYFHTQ
# Summary of the method: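 Beta-lactamase under UAS control, stably integrated in HEK293 GripTite cells, reports receptor activation. After 16 h compound treatment, cells received FRET substrate for 2 h at room temperature before fluorescence reading.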
# [18] = target: Androgen receptor (Homo sapiens) (UniProt P10275); test: qHTS assay to identify small molecule agonists of the androgen receptor (AR) signaling pathway using the MDA cell line (AID 743040; further: nearly all actives have a fitted effect of over 20% in size)
# Summary of the method: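 Testing was done with the MDA-kb2 AR-luc line, a human breast carcinoma stably transfected with MMTV-luciferase containing AR and GR response elements. Cells were exposed 16 h at 37C before ONE-Glo luminescence detection.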
# [19] = target: Androgen receptor (Homo sapiens) (UniProt P10275); test: qHTS assay to identify small molecule antagonists of the androgen receptor (AR) signaling pathway using the MDA cell line (AID 743042; further: nearly all actives have a fitted effect of over 55% in size)
# Summary of the method: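 MDA-kb2 breast carcinoma cells carrying MMTV-luciferase (AR/GR responsive) were co-treated with compounds and the agonist R1881 for 16 h at 37C. Inhibition read as ONE-Glo luminescence; CellTiter-Fluor fluorescence measured in parallel for cytotoxicity.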
# [20] = target: Androgen receptor (Homo sapiens) (UniProt P10275); test: qHTS assay to identify small molecule antagonists of the androgen receptor (AR) signaling pathway (AID 743035; active means well fitted inhibition curve with a large enough effect in the signal ratio in the repeat runs, not every such curve was filed as active; the % refers to the signal ratio)
# Summary of the method: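 Quantitative HTS of the Tox21 10K library used HEK293 AR-UAS-bla cells stimulated with R1881 alongside compound for 16 h at 37C, followed by beta-lactamase FRET detection (LiveBLAzer B/G, 2 h, RT).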
smiles,measurement,setting,value
Cc1ccc(Br)cc1,outcome,[1],inactive
same,outcome,[2],inactive
same,outcome,[3],inactive
same,outcome,[4],inactive
same,outcome,[5],inactive
same,outcome,[6],inactive
same,outcome,[7],inactive
same,outcome,[8],inactive
same,Potency,[9],inactive
same,outcome,[10],inactive
same,outcome,[11],inactive
same,Potency,[12],inactive
same,Potency,[13],inactive
same,Potency,[14],inactive
same,outcome,[15],inactive
same,outcome,[16],inactive
CCN(CC)CC,outcome,[1],inactive
same,outcome,[2],inactive
same,outcome,[3],inactive
same,outcome,[4],inactive
same,outcome,[5],inactive
same,outcome,[6],inactive
same,outcome,[7],inactive
same,outcome,[8],inactive
same,Potency,[9],inactive
same,outcome,[10],inactive
same,outcome,[11],inactive
same,Potency,[12],inactive
same,Potency,[13],inactive
same,Potency,[14],inactive
same,outcome,[16],inactive
CN(C)CCC[C@@]1(c2ccc(F)cc2)OCc2cc(C#N)ccc21,outcome,[1],inactive
same,outcome,[2],inactive
same,outcome,[3],inactive
same,outcome,[4],inactive
same,outcome,[5],inactive
same,outcome,[6],inactive
same,outcome,[7],inactive
same,outcome,[8],inactive
same,Potency,[9],inactive
same,outcome,[10],inactive
same,outcome,[11],inactive
same,Potency,[13],inactive
same,Potency,[14],inactive
same,outcome,[15],inactive
same,outcome,[16],inactive
NNC(=O)CCCCC(=O)NN,outcome,[1],inactive
same,outcome,[2],inactive
same,outcome,[3],inactive
same,outcome,[4],inactive
same,outcome,[5],inactive
same,outcome,[6],inactive
same,outcome,[7],inactive
same,outcome,[8],inactive
same,Potency,[9],inactive
same,outcome,[10],inactive
same,outcome,[11],inactive
same,Potency,[13],inactive
same,Potency,[14],inactive
same,outcome,[15],inactive
same,outcome,[16],inactive
CCCCCCCCCCCCCC(=O)OCC,outcome,[1],inactive
same,outcome,[2],inactive
same,outcome,[3],inactive
same,outcome,[4],inactive
same,outcome,[5],inactive
same,outcome,[6],inactive
same,outcome,[7],inactive
same,outcome,[8],inactive
same,Potency,[9],inactive
same,outcome,[11],inactive
same,Potency,[12],inactive
same,Potency,[13],inactive
same,Potency,[14],inactive
same,outcome,[16],inactive
CCCCCCCCCCCC(C)=O,outcome,[1],inactive
same,outcome,[2],inactive
same,outcome,[3],inactive
same,outcome,[4],inactive
same,outcome,[5],inactive
same,outcome,[6],inactive
same,outcome,[7],inactive
same,outcome,[8],inactive
same,Potency,[9],inactive
same,outcome,[10],inactive
same,outcome,[11],inactive
same,Potency,[13],inactive
same,Potency,[14],inactive
same,outcome,[15],inactive
same,outcome,[16],inactive
c1cc2ccc3ccc4ccc5cccc6c(c1)c2c3c4c56,"fluorescence, % of fluorescein",[1],-0.0268% [at 3.72 µM]
same,"fluorescence, % of fluorescent control",[2],1.22% [at 3.72 µM]
same,activity change,[3],0.0204% [at 3.72 µM]
same,"fluorescence, % of fluorescent control",[4],-0.0354% [at 3.72 µM]
same,"fluorescence, % of Rose Bengal",[5],0.202% [at 3.72 µM]
same,"fluorescence, % of fluorescent control",[6],1.51% [at 3.72 µM]
same,"fluorescence, % of fluorescein control",[7],-0.0141% [at 3.72 µM]
same,"fluorescence, % of fluorescent control",[8],2.24% [at 3.72 µM]
same,Potency,[9],1950 nM (active)
same,"activity change, negative = inhibition",[10],4.22% [at 3.15 µM]
same,"activity change, negative = cytotoxicity",[14],5.01% [at 3.83 µM]
same,"activity change, negative = cytotoxicity",[15],1.8% [at 3.15 µM]
same,"viability change, negative = cytotoxic",[16],14.1% [at 3.79 µM]
CC/C=C\CCOC(=O)c1ccccc1,outcome,[1],inactive
same,outcome,[2],inactive
same,outcome,[3],inactive
same,outcome,[4],inactive
same,outcome,[5],inactive
same,outcome,[6],inactive
same,outcome,[7],inactive
same,outcome,[8],inactive
same,Potency,[9],inactive
same,outcome,[11],inactive
same,Potency,[12],inactive
same,Potency,[14],inactive
same,outcome,[15],inactive
same,outcome,[17],inactive
same,outcome,[18],inactive
same,outcome,[16],inactive
same,outcome,[19],inactive
CC1(C)S[C@@H]2[C@H](NC(=O)Cc3ccccc3)C(=O)N2[C@H]1C(=O)O (tested in a mixture with another compound),outcome,[1],inactive
same,outcome,[2],inactive
same,outcome,[3],inactive
same,outcome,[4],inactive
same,outcome,[5],inactive
same,outcome,[6],inactive
same,outcome,[7],inactive
same,outcome,[8],inactive
same,Potency,[9],inactive
same,outcome,[11],inactive
same,Potency,[12],inactive
same,Potency,[13],inactive
same,Potency,[14],inactive
same,outcome,[15],inactive
same,outcome,[16],inactive
CC(C)(Sc1cc(C(C)(C)C)c(O)c(C(C)(C)C)c1)Sc1cc(C(C)(C)C)c(O)c(C(C)(C)C)c1,"fluorescence, % of fluorescein",[1],0.0112% [at 18.6 µM]
same,"fluorescence, % of fluorescent control",[2],-0.101% [at 18.6 µM]
same,activity change,[3],0.0049% [at 18.6 µM]
same,"fluorescence, % of fluorescent control",[4],-0.146% [at 18.6 µM]
same,"fluorescence, % of Rose Bengal",[5],-0.645% [at 18.6 µM]
same,"fluorescence, % of fluorescent control",[6],-0.0941% [at 18.6 µM]
same,"fluorescence, % of fluorescein control",[7],-0.106% [at 18.6 µM]
same,"fluorescence, % of fluorescent control",[8],0.0012% [at 18.6 µM]
same,Potency,[9],inactive
same,outcome,[11],inactive
same,Potency,[12],inactive
same,Potency,[14],inactive
same,outcome,[15],inactive
same,outcome,[16],inactive
N#CC1(N)CCCCC1,outcome,[1],inactive
same,outcome,[2],inactive
same,outcome,[3],inactive
same,outcome,[4],inactive
same,outcome,[5],inactive
same,outcome,[6],inactive
same,outcome,[7],inactive
same,outcome,[8],inactive
same,Potency,[9],inactive
same,Potency,[12],inactive
same,Potency,[13],inactive
same,Potency,[14],inactive
same,outcome,[15],inactive
same,outcome,[16],inactive
CCCCN=C(N)N=C(N)N,outcome,[1],inactive
same,outcome,[2],inactive
same,outcome,[3],inactive
same,outcome,[4],inactive
same,outcome,[5],inactive
same,outcome,[6],inactive
same,outcome,[7],inactive
same,outcome,[8],inactive
same,Potency,[9],inactive
same,outcome,[10],inactive
same,outcome,[15],inactive
same,outcome,[16],inactive
O=C(O)Cc1ccccc1Oc1ccc(Cl)cc1Cl,outcome,[1],inactive
same,outcome,[2],inactive
same,outcome,[3],inactive
same,outcome,[4],inactive
same,outcome,[5],inactive
same,outcome,[6],inactive
same,outcome,[7],inactive
same,outcome,[8],inactive
same,Potency,[9],inactive
same,outcome,[11],inactive
same,Potency,[12],inactive
same,Potency,[13],inactive
same,Potency,[14],inactive
same,outcome,[16],inactive
CCNC(=O)C(C)OC(=O)Nc1ccccc1 (stereo unspecified),outcome,[1],inactive
same,outcome,[2],inactive
same,outcome,[3],inactive
same,outcome,[4],inactive
same,outcome,[5],inactive
same,outcome,[6],inactive
same,outcome,[7],inactive
same,outcome,[8],inactive
same,Potency,[9],inactive
same,outcome,[10],inactive
same,outcome,[11],inactive
same,Potency,[13],inactive
same,outcome,[15],inactive
CCCCCCCCC1CO1 (stereo unspecified),outcome,[1],inactive
same,outcome,[2],inactive
same,outcome,[3],inactive
same,outcome,[4],inactive
same,outcome,[5],inactive
same,outcome,[6],inactive
same,outcome,[7],inactive
same,outcome,[8],inactive
same,Potency,[9],inactive
same,outcome,[10],inactive
same,Potency,[12],inactive
same,Potency,[13],inactive
same,Potency,[14],inactive
same,outcome,[15],inactive
same,outcome,[20],inactive
same,outcome,[17],inactive
same,outcome,[18],inactive
same,outcome,[16],inactive
same,outcome,[19],inactive
Cc1ccc2ccccc2n1,outcome,[1],inactive
same,outcome,[2],inactive
same,outcome,[3],inactive
same,outcome,[4],inactive
same,outcome,[5],inactive
same,outcome,[6],inactive
same,outcome,[7],inactive
same,outcome,[8],inactive
same,Potency,[9],inactive
same,outcome,[11],inactive
same,Potency,[12],inactive
same,Potency,[13],inactive
same,Potency,[14],inactive
same,outcome,[15],inactive
same,outcome,[16],inactive
